This is an account of results in ChEMBL document CHEMBL1961873, “Compounds: GSK PKIS; Assays: Nanosyn kinase panel” (2012).

The target in assay [1] is T1, Serine/threonine-protein kinase Nek9 (Homo sapiens) (UniProt Q8TD19).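 Further: each value is a mean percent inhibition of NEK9.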
T1 sequence (whole entry): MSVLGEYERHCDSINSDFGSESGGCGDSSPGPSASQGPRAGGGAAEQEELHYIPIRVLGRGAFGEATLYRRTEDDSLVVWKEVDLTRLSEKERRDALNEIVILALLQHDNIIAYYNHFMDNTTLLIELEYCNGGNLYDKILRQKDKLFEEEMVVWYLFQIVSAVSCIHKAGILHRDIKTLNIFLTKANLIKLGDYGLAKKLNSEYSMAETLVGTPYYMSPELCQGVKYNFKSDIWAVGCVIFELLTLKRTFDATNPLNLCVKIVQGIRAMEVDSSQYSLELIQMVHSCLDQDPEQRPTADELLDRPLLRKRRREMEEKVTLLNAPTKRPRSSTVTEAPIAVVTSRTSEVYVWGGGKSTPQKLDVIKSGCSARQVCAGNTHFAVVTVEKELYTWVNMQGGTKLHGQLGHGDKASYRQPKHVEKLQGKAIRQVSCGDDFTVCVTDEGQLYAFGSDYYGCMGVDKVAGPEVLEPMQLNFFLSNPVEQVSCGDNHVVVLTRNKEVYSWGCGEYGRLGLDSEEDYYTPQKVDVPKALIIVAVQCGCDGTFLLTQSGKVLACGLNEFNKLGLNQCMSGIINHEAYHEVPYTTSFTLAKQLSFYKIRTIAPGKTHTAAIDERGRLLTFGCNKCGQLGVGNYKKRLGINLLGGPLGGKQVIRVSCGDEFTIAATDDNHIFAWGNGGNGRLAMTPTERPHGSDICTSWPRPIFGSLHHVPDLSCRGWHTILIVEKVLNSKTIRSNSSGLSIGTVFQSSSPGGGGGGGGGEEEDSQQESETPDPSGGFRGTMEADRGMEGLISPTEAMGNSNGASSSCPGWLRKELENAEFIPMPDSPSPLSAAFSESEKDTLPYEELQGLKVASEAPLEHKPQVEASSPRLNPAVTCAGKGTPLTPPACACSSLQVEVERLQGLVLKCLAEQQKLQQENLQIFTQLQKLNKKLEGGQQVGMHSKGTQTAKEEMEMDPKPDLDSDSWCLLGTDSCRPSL
The following applies: at 1 µM.

Assay [2] concerns the target Serine/threonine-protein kinase PLK1 (Homo sapiens) (UniProt P53350). The conditions noted are these: at 0.1 µM.
For assay [3] the target is unchanged. The conditions noted are these: at 1 µM.
The target in assay [4] is T2, Dual specificity protein kinase TTK (Homo sapiens) (UniProt P33981).
T2 sequence (whole entry): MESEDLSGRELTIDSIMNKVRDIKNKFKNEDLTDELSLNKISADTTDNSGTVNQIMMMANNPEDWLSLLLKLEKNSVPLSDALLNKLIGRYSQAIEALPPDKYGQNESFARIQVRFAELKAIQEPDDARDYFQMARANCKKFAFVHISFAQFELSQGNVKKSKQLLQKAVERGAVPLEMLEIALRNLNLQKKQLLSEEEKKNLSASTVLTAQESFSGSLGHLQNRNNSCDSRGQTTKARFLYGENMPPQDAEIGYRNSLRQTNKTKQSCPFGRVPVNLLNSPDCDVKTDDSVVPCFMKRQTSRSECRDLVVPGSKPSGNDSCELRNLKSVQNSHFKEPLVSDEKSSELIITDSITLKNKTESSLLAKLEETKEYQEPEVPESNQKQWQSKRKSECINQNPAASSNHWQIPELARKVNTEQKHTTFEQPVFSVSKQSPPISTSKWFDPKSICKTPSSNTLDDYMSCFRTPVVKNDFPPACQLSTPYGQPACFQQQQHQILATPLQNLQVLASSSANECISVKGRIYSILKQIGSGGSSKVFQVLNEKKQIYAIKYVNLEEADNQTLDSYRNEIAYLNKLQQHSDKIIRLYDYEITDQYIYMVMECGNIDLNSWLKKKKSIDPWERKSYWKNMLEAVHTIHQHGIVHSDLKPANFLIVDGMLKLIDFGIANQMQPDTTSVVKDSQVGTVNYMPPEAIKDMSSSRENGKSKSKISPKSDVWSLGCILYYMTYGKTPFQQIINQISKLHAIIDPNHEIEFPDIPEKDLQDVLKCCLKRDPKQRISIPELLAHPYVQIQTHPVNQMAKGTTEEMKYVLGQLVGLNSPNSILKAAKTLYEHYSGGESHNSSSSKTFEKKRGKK
The conditions noted are these: at 0.1 µM.

Assay [5] relates to T3, Receptor-type tyrosine-protein kinase FLT3 (Homo sapiens), P36888 [D835Y].
T3 sequence (whole entry): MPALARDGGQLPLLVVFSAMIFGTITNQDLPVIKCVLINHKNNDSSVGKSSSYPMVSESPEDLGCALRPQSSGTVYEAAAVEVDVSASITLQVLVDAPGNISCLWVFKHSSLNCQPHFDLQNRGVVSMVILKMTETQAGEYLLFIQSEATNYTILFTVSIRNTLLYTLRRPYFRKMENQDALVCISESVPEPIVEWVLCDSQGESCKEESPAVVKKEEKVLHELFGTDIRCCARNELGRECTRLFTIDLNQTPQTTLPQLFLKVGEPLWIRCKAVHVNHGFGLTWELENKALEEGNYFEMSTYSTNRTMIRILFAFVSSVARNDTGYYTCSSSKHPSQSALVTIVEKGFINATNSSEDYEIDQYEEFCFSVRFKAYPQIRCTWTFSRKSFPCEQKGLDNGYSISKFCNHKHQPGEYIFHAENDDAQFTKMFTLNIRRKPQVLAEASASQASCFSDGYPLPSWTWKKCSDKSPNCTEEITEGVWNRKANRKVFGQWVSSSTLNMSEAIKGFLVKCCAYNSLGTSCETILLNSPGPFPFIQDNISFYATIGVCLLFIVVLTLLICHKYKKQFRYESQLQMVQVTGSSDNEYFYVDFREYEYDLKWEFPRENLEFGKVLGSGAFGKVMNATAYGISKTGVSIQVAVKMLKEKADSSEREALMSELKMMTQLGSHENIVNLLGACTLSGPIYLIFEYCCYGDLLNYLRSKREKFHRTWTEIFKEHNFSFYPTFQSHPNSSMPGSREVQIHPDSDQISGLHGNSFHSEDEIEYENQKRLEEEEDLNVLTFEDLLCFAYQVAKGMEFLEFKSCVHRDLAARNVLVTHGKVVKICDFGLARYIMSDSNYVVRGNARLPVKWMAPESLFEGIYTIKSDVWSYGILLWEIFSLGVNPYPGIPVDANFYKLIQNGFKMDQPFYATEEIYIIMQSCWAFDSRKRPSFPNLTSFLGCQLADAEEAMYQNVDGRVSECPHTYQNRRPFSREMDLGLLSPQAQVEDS
The conditions noted are these: at 1 µM.

Assay [6] has as its target Vascular endothelial growth factor receptor 3 (Homo sapiens) (UniProt P35916). The following applies: at 0.1 µM.
For assay [7] the target is unchanged. The following applies: at 1 µM.
Assay [8] concerns the target Macrophage colony-stimulating factor 1 receptor (Homo sapiens) (UniProt P07333). The conditions noted are these: at 0.1 µM.
Assay [9] has the same target. The conditions noted are these: at 1 µM.
Assay [10] deals with Tyrosine-protein kinase Fyn (Homo sapiens) (UniProt P06241). The following applies: at 0.1 µM.
Tyrosine-protein kinase Fyn (Homo sapiens), sequence (P06241 2-537 limits assumed): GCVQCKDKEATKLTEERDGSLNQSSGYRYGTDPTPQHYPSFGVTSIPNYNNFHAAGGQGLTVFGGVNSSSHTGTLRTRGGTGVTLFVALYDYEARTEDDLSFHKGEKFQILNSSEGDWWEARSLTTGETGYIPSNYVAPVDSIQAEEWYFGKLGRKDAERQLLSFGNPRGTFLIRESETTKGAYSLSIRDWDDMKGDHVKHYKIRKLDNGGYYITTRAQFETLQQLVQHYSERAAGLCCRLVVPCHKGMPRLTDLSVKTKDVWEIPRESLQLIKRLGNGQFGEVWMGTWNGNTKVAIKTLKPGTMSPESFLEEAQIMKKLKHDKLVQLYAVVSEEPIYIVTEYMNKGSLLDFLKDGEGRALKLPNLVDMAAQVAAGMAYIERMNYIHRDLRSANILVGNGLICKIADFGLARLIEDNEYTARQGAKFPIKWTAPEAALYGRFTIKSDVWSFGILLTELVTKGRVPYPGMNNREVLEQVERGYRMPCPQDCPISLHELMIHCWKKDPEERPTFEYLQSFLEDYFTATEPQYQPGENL

SMILES strings stand for the structures. “And” between values parts separate entries of the source, which are not always exact repeats. Equal values may be shown once.

Vascular endothelial growth factor receptor 3 (Homo sapiens), sequence (P35916 whole entry): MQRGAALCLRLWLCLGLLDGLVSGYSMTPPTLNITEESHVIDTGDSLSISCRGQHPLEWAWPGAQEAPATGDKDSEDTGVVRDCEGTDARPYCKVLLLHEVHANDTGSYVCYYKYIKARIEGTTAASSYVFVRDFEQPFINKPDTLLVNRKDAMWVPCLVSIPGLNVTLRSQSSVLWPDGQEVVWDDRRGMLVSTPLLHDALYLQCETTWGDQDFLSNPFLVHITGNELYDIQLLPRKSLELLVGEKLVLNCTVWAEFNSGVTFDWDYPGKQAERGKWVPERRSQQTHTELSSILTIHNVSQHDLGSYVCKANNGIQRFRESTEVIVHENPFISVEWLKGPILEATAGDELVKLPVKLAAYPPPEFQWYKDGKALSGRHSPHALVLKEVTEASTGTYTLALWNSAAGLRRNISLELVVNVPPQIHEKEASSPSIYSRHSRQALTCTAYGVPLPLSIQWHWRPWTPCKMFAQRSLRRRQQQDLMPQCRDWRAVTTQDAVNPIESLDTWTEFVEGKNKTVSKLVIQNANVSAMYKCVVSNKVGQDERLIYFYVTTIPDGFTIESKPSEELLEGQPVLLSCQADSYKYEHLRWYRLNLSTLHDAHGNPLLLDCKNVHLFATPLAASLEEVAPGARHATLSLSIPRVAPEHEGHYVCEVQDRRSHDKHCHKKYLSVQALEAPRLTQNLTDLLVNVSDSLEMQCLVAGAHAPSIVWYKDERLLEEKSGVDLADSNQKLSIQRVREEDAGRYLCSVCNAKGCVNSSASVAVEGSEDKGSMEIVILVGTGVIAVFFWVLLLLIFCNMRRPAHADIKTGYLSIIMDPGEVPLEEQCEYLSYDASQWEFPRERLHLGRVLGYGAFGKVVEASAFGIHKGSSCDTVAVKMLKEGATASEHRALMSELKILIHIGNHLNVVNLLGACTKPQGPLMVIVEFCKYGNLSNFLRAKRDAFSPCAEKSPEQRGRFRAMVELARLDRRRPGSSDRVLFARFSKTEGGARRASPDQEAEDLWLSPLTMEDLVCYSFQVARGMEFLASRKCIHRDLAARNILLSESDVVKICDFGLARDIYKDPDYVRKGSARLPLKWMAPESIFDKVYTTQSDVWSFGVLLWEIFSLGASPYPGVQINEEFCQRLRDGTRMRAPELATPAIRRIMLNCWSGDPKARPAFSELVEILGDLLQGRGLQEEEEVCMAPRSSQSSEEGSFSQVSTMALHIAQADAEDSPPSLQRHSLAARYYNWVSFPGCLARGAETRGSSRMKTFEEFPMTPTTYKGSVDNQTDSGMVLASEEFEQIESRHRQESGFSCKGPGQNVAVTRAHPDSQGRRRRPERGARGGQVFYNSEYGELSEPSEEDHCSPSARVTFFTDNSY
Macrophage colony-stimulating factor 1 receptor (Homo sapiens), sequence (P07333 whole entry): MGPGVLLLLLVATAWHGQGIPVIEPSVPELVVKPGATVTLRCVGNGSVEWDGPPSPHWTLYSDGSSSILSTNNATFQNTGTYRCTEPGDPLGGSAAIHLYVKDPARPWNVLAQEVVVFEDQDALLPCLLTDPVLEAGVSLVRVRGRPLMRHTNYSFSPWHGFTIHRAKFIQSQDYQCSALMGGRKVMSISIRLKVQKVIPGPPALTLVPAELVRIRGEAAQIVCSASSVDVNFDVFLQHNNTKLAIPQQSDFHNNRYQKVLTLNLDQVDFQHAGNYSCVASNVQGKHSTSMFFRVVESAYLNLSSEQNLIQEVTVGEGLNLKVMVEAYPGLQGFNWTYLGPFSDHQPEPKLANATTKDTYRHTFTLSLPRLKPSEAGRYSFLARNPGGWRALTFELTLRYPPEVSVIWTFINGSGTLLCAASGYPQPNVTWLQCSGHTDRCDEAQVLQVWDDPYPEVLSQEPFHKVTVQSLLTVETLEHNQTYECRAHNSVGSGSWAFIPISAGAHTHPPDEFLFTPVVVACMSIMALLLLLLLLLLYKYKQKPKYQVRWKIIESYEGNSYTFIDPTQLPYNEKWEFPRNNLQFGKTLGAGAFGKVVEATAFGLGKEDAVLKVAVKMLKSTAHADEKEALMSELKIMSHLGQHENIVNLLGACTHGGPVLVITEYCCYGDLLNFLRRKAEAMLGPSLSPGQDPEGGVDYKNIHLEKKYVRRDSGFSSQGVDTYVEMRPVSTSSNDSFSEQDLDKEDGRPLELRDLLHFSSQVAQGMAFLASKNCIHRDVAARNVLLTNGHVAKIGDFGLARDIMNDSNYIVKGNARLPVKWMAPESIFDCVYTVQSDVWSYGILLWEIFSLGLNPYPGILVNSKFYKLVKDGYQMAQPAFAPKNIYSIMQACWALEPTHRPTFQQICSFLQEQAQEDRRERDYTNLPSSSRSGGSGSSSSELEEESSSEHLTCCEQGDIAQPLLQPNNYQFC
Serine/threonine-protein kinase PLK1 (Homo sapiens), sequence (P53350 whole entry): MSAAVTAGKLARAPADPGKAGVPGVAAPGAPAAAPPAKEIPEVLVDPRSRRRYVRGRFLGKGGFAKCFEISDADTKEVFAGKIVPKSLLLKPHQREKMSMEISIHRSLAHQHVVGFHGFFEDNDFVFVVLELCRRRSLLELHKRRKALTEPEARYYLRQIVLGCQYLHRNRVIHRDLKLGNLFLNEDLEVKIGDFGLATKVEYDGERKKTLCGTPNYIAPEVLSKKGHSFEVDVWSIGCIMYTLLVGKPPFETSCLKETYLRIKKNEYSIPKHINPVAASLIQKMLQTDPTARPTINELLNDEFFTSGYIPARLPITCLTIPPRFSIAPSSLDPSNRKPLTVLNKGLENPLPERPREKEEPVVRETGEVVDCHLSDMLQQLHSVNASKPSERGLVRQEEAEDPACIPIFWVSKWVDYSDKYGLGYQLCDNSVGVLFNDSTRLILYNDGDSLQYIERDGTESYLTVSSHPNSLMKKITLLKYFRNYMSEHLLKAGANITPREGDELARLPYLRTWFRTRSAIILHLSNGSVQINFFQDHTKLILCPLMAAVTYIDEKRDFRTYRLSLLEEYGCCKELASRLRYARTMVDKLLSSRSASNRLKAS

For orientation: inhibition means the drop in the measured response relative to a control, in per cent. For the compound `CN1CCC(C(=O)Nc2n[nH]c3nc(-c4ccc(O)cc4)c(Br)cc23)CC1`, the inhibition is 13.7% and 6.47% in assay [1]; 6% and 2.01% in assay [2]; 2.87% and 3.17% in assay [3]; 16.1% and 0.86% in assay [4]; 1.05% and 6.99% in assay [5]; -8.86% and 1.93% in [6]. For the same compound, the inhibition in [7] is 2.2%; in assay [8], -1.7% and 0.14%; in assay [9], 0.92% and 5.04%; in assay [10] it was 0.13% and 0.97%.
Regarding `CNC(=O)c1sc(-n2cnc3cc(OC)c(OC)cc32)cc1OCc1ccccc1C(F)(F)F`, the inhibition in assay [1] was 9.14%; in [2], 4.65%; in assay [3] it was 17.8%; in [4] it was 4.81%; in assay [5] it was -2.47%; in assay [6], 3.76%. The inhibition in assay [7] is 6.76%; in assay [8], -2.22%; in assay [9], 7.07%; in assay [10], 2.51%.
As for `OCCCNc1nccc(-c2c(-c3ccc(F)cc3)nn3cc(C(F)(F)F)ccc23)n1`, the inhibition in assay [1] was 0.58%; in [2] it was 3.57%; in [3], 1.96%; in assay [4], 3.55%; in [5], 1.7%; in [6] it was -2.7%. Besides, the inhibition in [7] stood at 2.54%; in assay [8] it was 1.88%; in [9], 6.34%; in assay [10], 0.07%.
On to `CN1CCC(n2cnc(-c3ccc(F)cc3)c2-c2ccnc(NCCO)n2)CC1`, for which the inhibition in assay [1] is 8.58%; in assay [2] it was 1.49%; in assay [3], 2.42%; in assay [4], -0.23%; in [5] it was 4.59%; in [6], 4.64%. Also, the inhibition in assay [7] was found to be 0.88%; in assay [8], 3.25%; in assay [9], 3.2%; in [10] it was 2.96%.
Take `O=C(Nc1n[nH]c2nnc(-c3cccnc3)cc12)C1CC1`: the inhibition in [1] was 1.12%; in [2], -0.87%; in [3], 2.11%; in [4], 1.85%; in [5], -1.95%; in assay [6], 0.27%. In addition, the inhibition in assay [7] was 3.35%; in [8], -1.71%; in [9] it was 5.46%; in assay [10], 1.64%.
Regarding `O=C(O[C@H]1CN[C@H](C#Cc2cc3ncnc(Nc4ccc5c(cnn5Cc5ccccc5)c4)c3s2)C1)N1CCOCC1`, the inhibition in assay [1] is -0.45%; in [2], -1.27%; in assay [3], 1.79%; in [4] it was 5.51%; in assay [5] it was 2.81%; in assay [6], 1.1%. For the same compound, the inhibition in assay [7] was 1.5%; in [8] it was -6.02%; in assay [9], 4.04%; in [10], 1.79%.
Regarding `COc1ccc2ncn(-c3cc(O[C@H](C)c4ccccc4C(F)(F)F)c(C(N)=O)s3)c2c1`, the inhibition in [1] was found to be 83.6%; in [2], 97%; in assay [3] it was 99.2%; in assay [4] it was 0.16%; in [5], 2.3%; in assay [6], 1.9%. Besides, the inhibition in assay [7] is 15%; in assay [8], -0.05%; in assay [9] it was 5.84%; in assay [10], 0.53%.
As to `CC1=C(C(=O)Nc2ccc3[nH]ncc3c2)C(c2ccc(F)cc2)N=C(c2ccc(C(F)(F)F)nc2)N1` (stereo not given), the inhibition is -1.51% in [1]; 1.85% in assay [2]; 1.78% in assay [3]; 3.99% in assay [4]; 1.9% in assay [5]; 1.85% in assay [6]. Moreover, the inhibition in [7] came to 0.82%; in assay [8], 3.03%; in assay [9] it was 2.25%; in assay [10] it was 4.17%.
In the case of `COC(=O)Nc1nc2cc(Oc3ccc(NC(=O)Nc4ccccc4)cc3)ccc2[nH]1`, the inhibition was determined as 6.76% in [1]; 2.19% in [2]; 4.22% in assay [3]; 6.44% in assay [4]; 2.44% in assay [5]; 1.7% in [6]. Besides, the inhibition was -0.36% in [7], 11.4% in assay [8], 21.8% in assay [9] and 0.67% in assay [10].
Regarding `N#Cc1cccc(Nc2ncc(-c3ccccc3)o2)c1`, the inhibition in assay [1] was 4.83%; in [2], 2.12%; in [3] it was 1.8%; in assay [4] it was 6.6%; in assay [5] it was 9.89%; in assay [6], -0.11%. Also, the inhibition in assay [7] was 3.1%; in [8] it was 3.05%; in assay [9], 14.6%; in assay [10] it was 1.43%.
As for `COc1cccc(Nc2nccc(-c3cnn4ncccc34)n2)c1`, the inhibition was 26.1% in assay [1]; 3.48% in assay [2]; 21.3% in assay [3]; 4.85% in assay [4]; 52.3% in assay [5]; -0.16% in assay [6]. Moreover, the inhibition in [7] was found to be 30.2%; in assay [8], 50.4%; in [9], 90.9%; in assay [10], 1.46%.
For `CC1=C(C(=O)Nc2ccc3[nH]nc(C)c3c2)C(c2ccc(C(F)(F)F)cc2)CC(=O)N1` (stereo not given), the inhibition in [1] is -5.55%; in assay [2] it was 3.32%; in [3] it was 0.85%; in [4], 4.14%; in [5], 5.4%; in assay [6], 5.85%. In addition, the inhibition was determined as 2.72% in [7], 1.56% in assay [8], 2.04% in assay [9] and 2.88% in assay [10].
Consider `COc1cc(Nc2ncc(-c3ccccc3)o2)cc(OC)c1`, for which the inhibition in [1] was determined as 7.35%; in assay [2] it was 4.62%; in [3], 2.5%; in assay [4] it was 10%; in [5], 36.7%; in assay [6], 1.25%. The inhibition in assay [7] turned out to be 9.4%; in assay [8], 14.5%; in [9] it was 56.3%; in [10], 2.7%.
As for `COc1ccc(-c2nn3ncccc3c2-c2ccnc(Nc3ccc(F)c(F)c3)n2)cc1`, the inhibition came out at 7.17% in assay [1]; 1.8% in [2]; 2.27% in assay [3]; 15.1% in assay [4]; 2.1% in assay [5]; 4.09% in assay [6]. For the same compound, the inhibition in assay [7] turned out to be 8.94%; in assay [8], 5.19%; in [9] it was 14.8%; in assay [10], 2.85%.
As to `O=C1Nc2ccccc2/C1=C1\CCc2cc(O)ccc21`, the inhibition in assay [1] worked out at 8.07%; in assay [2], 4.12%; in assay [3], 4.17%; in [4], 12.1%; in assay [5] it was 70.6%; in [6], 7.22%. For the same compound, the inhibition was 24.6% in assay [7], 17.3% in [8], 59.6% in assay [9] and 5.55% in [10].
